The values below come from paper PMC10726135, “HNF4α isoforms regulate the circadian balance between carbohydrate and lipid metabolism in the liver”.

Over roughly 18,000 sequences, “log2 normalized intensity” has its median near 0.36; the highest 2% begin near 7.3. Many of the other results were omitted from the sample, so the highest values are more common in it than they were.

In this test the target is T1, HNF4alpha8 (COS-7 nuclear extract) (Homo sapiens, UniProt P41235-5 1-452).
T1 sequence: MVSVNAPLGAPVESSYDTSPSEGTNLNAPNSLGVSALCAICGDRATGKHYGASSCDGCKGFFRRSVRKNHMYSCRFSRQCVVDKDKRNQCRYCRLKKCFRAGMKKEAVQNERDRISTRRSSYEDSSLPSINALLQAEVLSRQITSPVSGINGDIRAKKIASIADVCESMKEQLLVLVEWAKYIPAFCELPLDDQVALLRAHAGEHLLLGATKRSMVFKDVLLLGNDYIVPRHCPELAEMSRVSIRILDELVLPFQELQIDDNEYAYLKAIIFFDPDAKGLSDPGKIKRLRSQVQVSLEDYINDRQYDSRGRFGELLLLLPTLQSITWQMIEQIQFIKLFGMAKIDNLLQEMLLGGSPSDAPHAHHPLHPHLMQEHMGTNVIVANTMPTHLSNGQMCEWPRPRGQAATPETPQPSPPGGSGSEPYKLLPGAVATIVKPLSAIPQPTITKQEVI
In words: protein-binding microarray; COS-7 nuclear extract on double-stranded Agilent 4x180k PBM; binding buffer, salt, pH and temperature not given in the material; high values mean tight binding. Particulars: chain copies: 2; label: 3' end of strand 1 on the slide; dsDNA, one strand shown. The procedure, abridged: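 COS-7 cells were transiently transfected by CaPO4 with an expression vector for a human HNF4α isoform, and nuclear extracts were prepared from them. The extracts were applied to a custom Agilent SurePrint G3 4x180k array of double-stranded ~60-nt oligonucleotides, with ~44,000 test sequences spotted in quadruplicate. An Agilent G2565CA scanner imaged bound HNF4α at 2-µm resolution. Binding signal is the background-corrected, normalized gProcessedSignal from Agilent software.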
For “TGGGGTCTCGCTGCTTCGGCCTTTGACCTCGCCTAGGGAGATTAGAGTATCGGTCGA”, the binding signal worked out at 8.46 log2 normalized intensity. As to “AATCGACCTTTAGCACCGTAAGAGAGTATTGCCTAGGGAGATTAGAGTATCGGTCGA”, the binding signal amounted to 4.63 log2 normalized intensity. Regarding “TGGACTTTGATCCTGATGACTGCAGAGCTTGCCTAGGGAGATTAGAGTATCGGTCGA”, the binding signal is 6.16 log2 normalized intensity. Regarding “CATATCTGGAATTTCAAAGGGAGCATATGTGCCTAGGGAGATTAGAGTATCGGTCGA”, the binding signal is 1.31 log2 normalized intensity.

Take “AGATTCGGTGAGGGATTGTTTAGGTACAAAGCCTAGGGAGATTAGAGTATCGGTCGA”: the binding signal amounted to 1.25 log2 normalized intensity. On to “CTTTGACACAGGCGACCTTCGCTCGGCTCGGCCTAGGGAGATTAGAGTATCGGTCGA”, for which the binding signal was 4.27 log2 normalized intensity. Regarding “CTGACCTCAAGTGACCTTTGACCTCTGGCCGCCTAGGGAGATTAGAGTATCGGTCGA”, the binding signal stood at 11.2 log2 normalized intensity. On to “CGCATTTCTGCTTCTTCTCATTCTTGGAATGCCTAGGGAGATTAGAGTATCGGTCGA”, for which the binding signal turned out to be 1.49 log2 normalized intensity. For “AGGCAGTCTGTTGACCTTTGGCCAAGGGCAGCCTAGGGAGATTAGAGTATCGGTCGA”, the binding signal came to 8.19 log2 normalized intensity. Turning to “ACTACCTCTTTAGGCTGGACTCTGACCCATGCCTAGGGAGATTAGAGTATCGGTCGA”, the binding signal amounted to 7.54 log2 normalized intensity.

In the case of “ACACTGGGCTAGAGGTCTTAATCTTTTTACGCCTAGGGAGATTAGAGTATCGGTCGA”, the binding signal was 1.15 log2 normalized intensity. As to “GATCCACGGAGAATGTAGACCTTTACCACCGCCTAGGGAGATTAGAGTATCGGTCGA”, the binding signal was found to be 2.35 log2 normalized intensity.

With “CTGCAGTGTGACCTTTGCCTTCTTGACATCGCCTAGGGAGATTAGAGTATCGGTCGA”, the binding signal worked out at 6.8 log2 normalized intensity. On to “CAATGTGACTGGAGCAGAGCGATCAAAGGTGCCTAGGGAGATTAGAGTATCGGTCGA”, for which the binding signal was 1.37 log2 normalized intensity.

For the sequence “ACACAAACTATGACCTTTGAAACTTACATTGCCTAGGGAGATTAGAGTATCGGTCGA”, the binding signal stood at 6.68 log2 normalized intensity. With “CCAATTCACAGAACTCCCTAAGTGGCCTCAGCCTAGGGAGATTAGAGTATCGGTCGA”, the binding signal turned out to be 0.0537 log2 normalized intensity.

Take “CTTTGTTTACTTAACCTTTGATCATATGCAGCCTAGGGAGATTAGAGTATCGGTCGA”: the binding signal is 5.75 log2 normalized intensity.

Turning to “ACTACATTTCCAAGACCTCTTTGCGGATAGGCCTAGGGAGATTAGAGTATCGGTCGA”, the binding signal is -0.337 log2 normalized intensity. Under “GGAATGTCTGACCAACCTGTCCAAAGGTCAGCCTAGGGAGATTAGAGTATCGGTCGA” stands 8.5 log2 normalized intensity; under “CTTCGCTGGAATGTCACAGGGATTACGATCGCCTAGGGAGATTAGAGTATCGGTCGA”, 0.569 log2 normalized intensity; under “TATACATTTTCCCACTTGTATGTCCAAGGGGCCTAGGGAGATTAGAGTATCGGTCGA”, 1.25 log2 normalized intensity. Consider “CAAGGAAAGATAAATAGTGACAAATTGTATGCCTAGGGAGATTAGAGTATCGGTCGA”, for which the binding signal was found to be -0.0347 log2 normalized intensity. Under “CCTAAACCTGCAAACCTTTGACCTTTCCATGCCTAGGGAGATTAGAGTATCGGTCGA” stands 6.22 log2 normalized intensity.

In the case of “GAGGCTCAGACCTGACCTTTGGATTCCCAGGCCTAGGGAGATTAGAGTATCGGTCGA”, the binding signal amounted to 7.11 log2 normalized intensity. Under “AAAGTTCAGTTGCAAAGAACAGAATCCAGTGCCTAGGGAGATTAGAGTATCGGTCGA” stands -0.777 log2 normalized intensity; under “TATTAGGCAAAAGAGATAGCGAGAAGGCAGGCCTAGGGAGATTAGAGTATCGGTCGA”, -0.999 log2 normalized intensity. Regarding “GGCGAGTGTGCAATTAGAGCAAAGGTTACTGCCTAGGGAGATTAGAGTATCGGTCGA”, the binding signal is 3.57 log2 normalized intensity. Take “GTGGACTTTGCCTGCCCATCCCGTGGACTCGCCTAGGGAGATTAGAGTATCGGTCGA”: the binding signal stood at 4.49 log2 normalized intensity.

As to “AGATAGTGACGGAGGTGACCTTTGGTTGTCGCCTAGGGAGATTAGAGTATCGGTCGA”, the binding signal was 6.24 log2 normalized intensity. As to “TATGCTTTTATTTAACTTCTGGGGGCAAGGGCCTAGGGAGATTAGAGTATCGGTCGA”, the binding signal was 2 log2 normalized intensity.

“AGATAGGACAGTGGTCTTTATGACTTGGGTGCCTAGGGAGATTAGAGTATCGGTCGA”: the binding signal was determined as 1.4 log2 normalized intensity.

“ATCTCCAAACGAGACTTTGGACTTTGGACTGCCTAGGGAGATTAGAGTATCGGTCGA”: the binding signal was 11.9 log2 normalized intensity. Turning to “GCCACATCCCCCACACCGAGATAGTAGAGAGCCTAGGGAGATTAGAGTATCGGTCGA”, the binding signal came out at 3.27 log2 normalized intensity.

In the case of “GGAGGTGACCTTTGGTTGTCCTTACTGCTAGCCTAGGGAGATTAGAGTATCGGTCGA”, the binding signal was 4.22 log2 normalized intensity. With “CCTTTGACCTTCGGCTTCCCCAGAGAAAGAGCCTAGGGAGATTAGAGTATCGGTCGA”, the binding signal was found to be 3.38 log2 normalized intensity. Take “AATTCATCTCTAAGCTACTGAAAATGACCTGCCTAGGGAGATTAGAGTATCGGTCGA”: the binding signal was 3.88 log2 normalized intensity. On to “GGACTTCGAATGGTATGCTAGAGTACTTGGGCCTAGGGAGATTAGAGTATCGGTCGA”, for which the binding signal amounted to 1.51 log2 normalized intensity. With “TACCCCTGTGGTTGACCTTTAGTCTCTAGCGCCTAGGGAGATTAGAGTATCGGTCGA”, the binding signal came out at 7.47 log2 normalized intensity. As for “TTCCCTTGGAATGCCAGATGACCTTTGCCCGCCTAGGGAGATTAGAGTATCGGTCGA”, the binding signal is 10.2 log2 normalized intensity. For “ATGCTGGTCTCCTTGCCCCACCCCCCACCCGCCTAGGGAGATTAGAGTATCGGTCGA”, the binding signal was 7.48 log2 normalized intensity.

Consider “GCGTAGCCCAAAGGTCAGTCTGCAGCTAATGCCTAGGGAGATTAGAGTATCGGTCGA”, for which the binding signal is 3.36 log2 normalized intensity. With “CCCACCCCCACGCCCCCCAGCGGAAGTCCAGCCTAGGGAGATTAGAGTATCGGTCGA”, the binding signal is 6.82 log2 normalized intensity. For “CACCTCTGCTTATCTCAACTGATTTACCTCGCCTAGGGAGATTAGAGTATCGGTCGA”, the binding signal is 0.918 log2 normalized intensity.
